Data from the supplement of paper PMC10646978.
± gives the standard deviation.

Key:
Conditions in all cases: modulator concentration 10 µM
[1] = test system: RAW-Dual (murine macrophage reporter line); assay: NF-kB reporter (SEAP) activity fold change vs agonist alone; higher = enhanced NF-kB activity
Outline: (§1)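 RAW-Dual murine macrophage reporter cells were seeded at 50 000 per well in 384-well plates and pre-incubated 1 hour at 37 °C with compound pin-transferred to 10 μM final. After 1 hour, a PRR agonist was added and cells incubated overnight. Supernatant NF-κB (SEAP, QUANTI-Blue, 620 nm absorbance) and IRF (Lucia luciferase, QUANTI-Luc, luminescence) signals were divided by the mean agonist-only control on the same plate to give fold change. Two replicate plates were averaged, with errors by propagation.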

[2] = test system: RAW-Dual (murine macrophage reporter line); assay: IRF reporter (Lucia luciferase) activity fold change vs agonist alone; higher = enhanced IRF activity
Outline: as §1

[3] = test system: RAW-Dual (murine macrophage reporter line); assay: viability score (confluency relative to resting cells, overnight) (fraction); higher = more viable, active = viable (0.7 or more)
Outline: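 A compound met the cutoff when both of two confluency masks exceeded 70% of resting cells. Those masks were made with IncuCyte software from IncuCyte images of RAW-Dual macrophages treated overnight at 10 μM final. This is the basis of the viability score, which is confluency relative to resting cells.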

[4] = agonist: CpG ODN 1826 0.5 ug/mL

Compound	NF-kB reporter [1, 4]	NF-kB reporter ([1]; agonist: LPS 0.1 ug/mL)	NF-kB reporter ([1]; agonist: MPLA […])	IRF reporter ([2]; agonist: 3'3'-cGAMP 10 ug/mL)	IRF reporter ([2]; agonist: LPS 0.1 ug/mL)	IRF reporter ([2]; agonist: MPLA […])	viability score [3]
N#CC1=C(NC(=S)NC(=O)c2ccccc2)c2ccccc2CC12CCCCC2	0.818 ± 0.096	0.577 ± 0.12	1.08 ± 0.085	1.76 ± 0.18	1.41 ± 0.098	1.73 ± 0.18	0.877 (active)
c1ccc(-n2nnnc2Sc2ncnc3sc4c(c23)CCCC4)cc1	0.74 ± 0.043	0.481 ± 0.088	0.442 ± 0.027	0.0638 ± 0.0026	0.349 ± 0.095	0.835 ± 0.14	0.994 (active)
Cc1ccccc1C(=O)Nc1ccc(C(=O)N2CCCC(N(C)C)c3ccccc32)cc1 (configuration not stated)	1.05 ± 0.27	1 ± 0.05	0.929 ± 0.065	0.94 ± 0.046	1.15 ± 0.18	1.17 ± 0.13	1 (active)
OC(Cn1cncn1)(Cn1cncn1)c1ccc(F)cc1F	0.875 ± 0.072	0.967 ± 0.066	1.05 ± 0.091	1.02 ± 0.052	1.46 ± 0.096	1.62 ± 0.18	0.988 (active)
COc1ccc(C2CNC(=O)C2)cc1OC1CCCC1 (configuration not stated)	2.76 ± 0.37	2.2 ± 0.43	1.63 ± 0.1	0.942 ± 0.03	0.963 ± 0.18	1.17 ± 0.089	0.973 (active)
Cl.NC12CC3CC(CC(C3)C1)C2	1.44 ± 0.2	1.21 ± 0.38	1.04 ± 0.062	0.909 ± 0.033	1.44 ± 0.24	1.12 ± 0.096	0.983 (active)
Cc1ccc(C)c(NC(=O)CCN2CCN(C=O)CC2)c1	0.822 ± 0.17	0.905 ± 0.088	0.967 ± 0.079	0.962 ± 0.045	1.27 ± 0.37	1.33 ± 0.18	0.979 (active)
O=C(Oc1ccc2ccccc2c1)c1ccccc1	0.981 ± 0.055	1.06 ± 0.11	1.04 ± 0.066	0.906 ± 0.06	1.27 ± 0.12	1.12 ± 0.11	0.975 (active)
O=C(CS(=O)Cc1ccco1)NC/C=C\COc1cc(CN2CCCCC2)ccn1 (configuration not stated)	0.989 ± 0.16	1.02 ± 0.14	0.928 ± 0.052	0.897 ± 0.043	1.24 ± 0.3	1 ± 0.24	0.997 (active)
COc1ccc(C(=O)Nc2sc3c(c2C(N)=O)CCCC3)cc1OC	0.866 ± 0.067	1.01 ± 0.056	1.09 ± 0.029	0.694 ± 0.038	0.942 ± 0.12	1.08 ± 0.14	0.998 (active)
NC(=O)[C@@H](CCC(F)(F)F)N(Cc1ccc(-c2ncon2)cc1F)S(=O)(=O)c1ccc(Cl)cc1	0.744 ± 0.062	1.04 ± 0.049	1.31 ± 0.16	0.949 ± 0.051	1.43 ± 0.084	1.58 ± 0.13	0.997 (active)
O=S(=O)(c1cccc2ccccc12)n1cnc2ccccc21	1.1 ± 0.084	1.06 ± 0.11	0.998 ± 0.1	0.944 ± 0.089	1.26 ± 0.25	1.33 ± 0.26	1.01 (active)
CC(C)NCC(O)COc1ccc(CCOCC2CC2)cc1 (configuration not stated)	0.927 ± 0.09	1.02 ± 0.1	1.06 ± 0.04	0.907 ± 0.073	0.897 ± 0.029	0.764 ± 0.098	1 (active)
CNCc1cc(-c2ccccc2F)n(S(=O)(=O)c2cccnc2)c1.O=C(O)/C=C/C(=O)O	0.612 ± 0.05	1.04 ± 0.076	0.98 ± 0.021	0.931 ± 0.054	0.97 ± 0.056	0.855 ± 0.089	0.999 (active)
CCN(CC)c1ccc2cc(-c3nnc(NCc4ccccc4)s3)c(=O)oc2c1	1.12 ± 0.15	1.14 ± 0.072	0.912 ± 0.07	0.598 ± 0.026	1.47 ± 0.25	1.28 ± 0.22	0.997 (active)
CCOC(=O)C1=C(N)OC(C)=C(C(=O)OC)C1c1cccnc1 (configuration not stated)	1.16 ± 0.085	1.11 ± 0.081	1.16 ± 0.074	1.21 ± 0.04	1.12 ± 0.12	1.09 ± 0.095	0.988 (active)
COc1ccc(N(CC(=O)NCCSCc2ccccc2)S(C)(=O)=O)cc1Cl	0.873 ± 0.15	1.06 ± 0.071	0.893 ± 0.068	0.864 ± 0.12	1.08 ± 0.1	0.85 ± 0.18	1.01 (active)
O=C(NCC(F)(F)F)c1ccc(OCC2CCOCC2)nc1	0.911 ± 0.044	0.87 ± 0.093	1.09 ± 0.064	0.937 ± 0.044	1.3 ± 0.24	1.51 ± 0.46	0.993 (active)
O=C(NC(=S)c1c(-c2ccccc2)cc2ccccn12)c1ccccc1	0.746 ± 0.058	0.786 ± 0.038	0.883 ± 0.078	0.516 ± 0.03	1.18 ± 0.086	1.36 ± 0.18	1.01 (active)
COc1cc(C=C(C#N)c2nc3ccccc3[nH]2)cc(Cl)c1O	1.23 ± 0.07	1.05 ± 0.09	0.992 ± 0.029	1.09 ± 0.039	1.06 ± 0.061	1.07 ± 0.14	0.998 (active)
Cl.c1ccc(CC2=NCCN2)cc1	0.999 ± 0.14	1.08 ± 0.17	0.923 ± 0.051	0.887 ± 0.027	1.17 ± 0.22	1.13 ± 0.1	0.993 (active)
O=c1ccc2cc(O)c(O)cc2o1	1.34 ± 0.34	0.878 ± 0.044	1.03 ± 0.16	0.736 ± 0.026	1.34 ± 0.2	1.2 ± 0.12	0.986 (active)
CCCCN(CCCC)S(=O)(=O)c1ccc(N2CCCC2=O)c([N+](=O)[O-])c1	1.02 ± 0.12	1.07 ± 0.071	1 ± 0.062	0.975 ± 0.15	1.1 ± 0.13	1.13 ± 0.27	1 (active)
O=C(Oc1coc(CSc2ncccn2)cc1=O)c1ccc([N+](=O)[O-])cc1	0.972 ± 0.16	1.15 ± 0.13	1.03 ± 0.15	0.996 ± 0.03	1 ± 0.22	1.03 ± 0.1	0.986 (active)
O=C(NN=Cc1ccccc1C(F)(F)F)c1ccc(=O)[nH]n1	0.764 ± 0.062	0.877 ± 0.052	1.08 ± 0.098	0.964 ± 0.052	1.23 ± 0.08	1.28 ± 0.12	0.999 (active)
c1ccc(CSc2nnc(-c3cccnc3)o2)nc1	0.986 ± 0.056	1.09 ± 0.084	1 ± 0.074	0.992 ± 0.036	0.95 ± 0.13	0.858 ± 0.33	1 (active)
